Assay outcomes from PubChem BioAssay.
RGS16-Gao: modulates binding between human RGS16 and Galphao; O15492+P09471; bead-based flow cytometry RGS16-Galphao binding, fluorescence; actives lie on both sides; binding response (% of control), % at 10 µM; 0.38% of 220,000 active; AID 1441;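 note: Galphao activated by GDP with aluminum fluoride before binding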
Target sequence (O15492 whole entry, looked up): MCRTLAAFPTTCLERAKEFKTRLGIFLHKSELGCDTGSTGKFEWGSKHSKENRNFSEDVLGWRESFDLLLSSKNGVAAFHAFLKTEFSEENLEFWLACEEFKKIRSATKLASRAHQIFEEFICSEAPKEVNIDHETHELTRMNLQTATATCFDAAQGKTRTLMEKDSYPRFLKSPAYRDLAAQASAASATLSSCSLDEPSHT
Target sequence (P09471 whole entry, looked up): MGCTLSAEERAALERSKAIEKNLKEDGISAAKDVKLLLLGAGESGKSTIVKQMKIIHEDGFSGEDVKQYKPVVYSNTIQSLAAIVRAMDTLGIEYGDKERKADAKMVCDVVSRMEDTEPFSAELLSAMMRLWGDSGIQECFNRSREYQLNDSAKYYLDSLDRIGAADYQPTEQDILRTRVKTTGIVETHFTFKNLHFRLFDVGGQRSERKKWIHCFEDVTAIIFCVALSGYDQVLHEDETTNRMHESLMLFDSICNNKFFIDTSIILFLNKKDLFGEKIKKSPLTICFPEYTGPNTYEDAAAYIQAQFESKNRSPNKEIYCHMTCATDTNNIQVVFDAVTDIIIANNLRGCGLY
Avidin fluor: compound fluoresces at 488/530 nm on avidin beads; compound fluorescence 488/530 nm, flow cytometry; stronger effect = higher value; fluorescence (KMESF) at 10 µM; 0.38% of 220,000 active; in the data active = fluorescence above about 47
RGS7-Gao: modulates binding of RGS7 to human Galphao | P09471 | Multiplexed bead flow cytometry; actives lie on both sides | binding response (% of control), % at 10 µM | 0.35% of 220,000 active | AID 1439; in the data active = binding response below about 49% or above about 150%; inconclusive = no clear call, values can overlap the other calls; inactive = in between;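 note: fluorescent Galphao held in activated GDP-AlF4 state binding bead-coupled RGS7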
Target sequence (P09471 whole entry, looked up): as above
GSH bead fluor: compound fluoresces at 488/530 nm on GSH beads; GSH beads flow cytometry, compound fluorescence 488/530 nm; stronger effect = higher value; fluorescence (KMESF) at 10 µM; 0.25% of 190,000 active; AID 1776; in the data active = fluorescence above about 89;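 note: glutathione beads carrying GST-tagged Bcl family fusion proteins plus one bare bead set; values are compound well signal with DMSO vehicle wells as background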
RGS4-Gao reg: human RGS4-Galphao interaction regulation; P09471; Multiplexed bead flow cytometry, RGS4-Galphao binding; actives lie on both sides; binding response (% of control), % at 10 µM; 0.33% of 220,000 active; in the data active = binding response below about 49% or above about 150%; inactive = in between;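 note: fluorescent Galphao activated with aluminum fluoride binding bead-coupled RGS4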
RGS8-Gao reg: human RGS8-Galphao interaction regulation; P09471; multiplexed bead flow cytometry, RGS8-Galphao binding; actives lie on both sides; response (percent of control binding), % at 10 µM; 0.34% of 220,000 active; AID 1423; in the data active = response below about 60% or above about 140%; inactive = in between;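 note: Galphao activated as the GDP aluminium fluoride complex binding bead-coupled RGS8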
RGS4-Gao HTS: regulators of human RGS4-Galphao interaction; shares compounds with RGS16-Gao; multiplexed bead flow cytometry, RGS–Galpha-o binding; RGS4–Galpha-o binding response, % at 10 µM; 99% of 1,600 active;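 note: fluorescently labeled Galpha-o bound to GDP with aluminium fluoride binding biotinylated RGS beads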
Biotin-avidin: interferes with biotinylated probe binding to avidin beads | streptavidin beads, fluorescein-biotin binding, flow cytometry | AID 1783 | inhibition, % at 10 µM | shares compounds with RGS16-Gao | 1,700 tested, under 10 active;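 active = inhibition above 50%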;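 note: median green fluorescence of gated singlet beads compared with DMSO control wells; 0% = DMSO wells and 100% = complete loss of bead fluorescence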
RGS8-Gao confirm: confirmation of regulators of human RGS8-Galphao interaction; AID 1836; bead-based flow cytometry RGS8-Galphao binding, fluorescence; actives lie on both sides; shares compounds with RGS16-Gao; binding response (% of control), % at 10 µM; 3% of 1,700 active; in the data active = binding response below about 72% or above about 130%; inactive = in between;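 note: Galphao activated as GDP AlF4 complex before binding bead RGS8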
RGS7-Gao single: RGS7-Galphao interaction regulation, single point confirmation; bead-based flow cytometry RGS7-Galphao binding; actives lie on both sides; 7.8% of 1,700 active; shares compounds with RGS16-Gao; response (percent of control binding), % at 10 µM; AID 1837; in the data active = response below about 75% or above about 130%; inactive = in between;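 note: fluorescent Galphao activated with GDP and aluminum fluoride binding bead-coupled RGS7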
RGS16-Gao conf: confirmation of regulators of human RGS16-Galphao interaction. 4% of 1,700 active. shares compounds with RGS16-Gao. AID 1838. bead-based flow cytometry, RGS16-Galphao binding; actives lie on both sides. response (% of control binding), % at 10 µM; in the data active = response below about 74% or above about 130%; inactive = in between;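 note: Galphao activated as the GDP aluminium fluoride complex binding bead-coupled RGS16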
RGS4-Gao confirm: RGS4-Galphao interaction regulation, single point confirmation; shares compounds with RGS16-Gao; RGS4-Galphao binding, multiplexed bead flow cytometry; actives lie on both sides; binding response (% of control), % at 10 µM; 4% of 1,700 active; AID 1840; in the data active = binding response below about 74% or above about 130%; inactive = in between
RGS19-Gao conf: confirmation of regulators of human RGS19-Galphao interaction | shares compounds with RGS16-Gao | bead-based flow cytometry RGS19-Galphao binding; actives lie on both sides | response (percent of control binding), % at 10 µM | 5% of 1,700 active; in the data active = response below about 50% or above about 160%; inactive = in between;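 note: 100% = no compound control and 0% = blank background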
Numbers without * were called inactive; ? = inconclusive; nt = no result given; + = active, no number; ! = not active in a repeat; [ ] = dose if it differs, or a comment. This is a sample that favours compounds with a hit; in the whole collection about 1.2% have one here. Unless noted, the rule behind the calls is not given here.

SMILES	RGS16-Gao	Avidin fluor	RGS7-Gao	GSH bead fluor	RGS4-Gao reg	RGS8-Gao reg	RGS4-Gao HTS	Biotin-avidin	RGS8-Gao confirm	RGS7-Gao single	RGS16-Gao conf	RGS4-Gao confirm	RGS19-Gao conf
CN(C(=S)Nc1ccc(Oc2ccccc2)cc1)C1CCCCC1	14*	6	85	6	87	72	87*	0	100	98	100	101	99
C=CCn1c(Cc2c[nH]c3ccccc23)nnc1SCC(=O)NCc1ccccc1	38	5	42*	26	47*	54*	nt	-1	101	103	100	103	106
COc1ccc(OC)c(C2=NOC(C(=O)Nc3cccc(C(C)=O)c3)C2)c1 (configuration not stated)	118	413*	303*[activator]	51	157*[activator]	99	nt	3	93	88	91	93	93
CCOC(=O)c1ccc(NC(=S)N(CCN2CCCCCC2)Cc2cccs2)cc1	97	10	?	10	103	98	nt	nt	nt	nt	nt	nt	nt
CN(C(=O)c1ccc(-c2nn(C)c(=O)c3ccccc23)cc1)c1ccccc1	99	6	99	40	94	96	nt	nt	nt	nt	nt	nt	nt
CC(=O)OC(C)CS(=O)(=O)c1ccccc1 (configuration not stated)	21*	5	30*	10	35*	29*	nt	1	107	102	106	102	122
CCC12CN3CCN(CC(C3)/C1=N\NC(=O)c1ccc(F)cc1)C2	38	6	43*	13	42*	55*	nt	-1	99	99	98	98	97
N#CC(=C1N=c2ccccc2=N1)c1c(O)[nH]c2ccccc12	91	9	100	11	90	98	nt	nt	nt	nt	nt	nt	nt
COc1ccc(C2CC2C(C)=O)cc1 (configuration not stated)	97	10	?	11	97	99	nt	nt	nt	nt	nt	nt	nt
CCOC(=O)NC1=NCC(C)S1 (configuration not stated)	96	8	?	nt	94	97	nt	nt	nt	nt	nt	nt	nt
CC12C(=O)N(c3nccs3)C(=O)C1C1C=CC2C1 (configuration not stated)	nt	nt	nt	29	nt	nt	nt	0	103	98	100	97	89
Cc1cccc(-n2c(SCC(=O)NCc3ccc4c(c3)OCO4)nc3ccccc3c2=O)c1	555	14	131	12	135	148*[activator]	135*	-2	100	97	100	98	92
O=C1CCCN1c1ccc(S(=O)(=O)Oc2ccc(Cl)cc2)cc1[N+](=O)[O-]	100	17	102	30	99	98	nt	nt	nt	nt	nt	nt	nt
O=C(CCCCn1c(=O)c2ccccc2n(Cc2ccc(F)cc2)c1=O)NCc1ccco1	99	7	101	19	95	98	nt	nt	nt	nt	nt	nt	nt
Cc1cc(C(=O)CSc2nnc(-c3cccnc3)n2-c2ccccc2F)c(C)n1C	-0.8*!	24	5.0*!	10	6.8*!	11*!	nt	0	97	113	102	108	101
Cc1onc(-c2ccccc2Cl)c1C(=O)Nc1nn[nH]n1	-3	2	52	5	47*	53*	nt	0	108	109	110	104	113
COc1ccccc1-n1c(SCC(=O)N2CCCC2)nnc1-c1ccccc1	112	8	?	nt	111	109	nt	nt	nt	nt	nt	nt	nt
CCN(C(=O)CSc1cc(C)c2ccccc2n1)C1CCS(=O)(=O)C1 (configuration not stated)	8.0*	0	12*	14	14*	13*	nt	0	98	93	96	95	76
Oc1ccc(N2CCN(C(c3cccnc3)c3nnnn3Cc3ccccc3)CC2)cc1 (configuration not stated)	-26*	-4	-9.4*	29	-26*	8.1*	nt	0	88	99	91	97	77
O=C(NCCC1=CCCCC1)c1ccc(Cl)cc1	105	11	101	17	102	100	nt	nt	nt	nt	nt	nt	nt
C/C(Cc1ccccc1)=N\NC(=O)CNC(=O)c1ccccc1Br	17*	6	86	4	88	73	88*	0	101	75*	93	80	83
COC(=O)Nc1nnc(/C=C/c2ccc(OC)cc2)s1	49	8	96	19	98	90	nt	nt	nt	nt	nt	nt	nt
C/C(=C\C(=O)C(F)(F)F)Nc1ccc(C)cc1	598	5	117	12	120	166*[activator]	120*	0	99	101	97	99	104
CC(=O)c1sc(-c2ccc(F)cc2)cc1NS(=O)(=O)c1ccccc1	-20*	-3	?	nt	-36*	1.8*	nt	-1	101	98	101	101	102
O=C(O)/C=C\c1ccccc1Oc1ccc(F)cc1	101	89*	167*[activator]	70	127	100	127*	1	103	86	98	97	98
SMILES	RGS16-Gao	Avidin fluor	RGS7-Gao	GSH bead fluor	RGS4-Gao reg	RGS8-Gao reg	RGS4-Gao HTS	Biotin-avidin	RGS8-Gao confirm	RGS7-Gao single	RGS16-Gao conf	RGS4-Gao confirm	RGS19-Gao conf
O=c1oc2ccccc2c(O)c1C=Nc1cccnc1	106	12	106	25	102	102	nt	nt	nt	nt	nt	nt	nt
CCN(C(=O)CSc1ccc2ccccc2n1)C1CCS(=O)(=O)C1 (configuration not stated)	109	10	103	16	104	104	nt	nt	nt	nt	nt	nt	nt
COc1cc(C(O)c2nc3ccccc3s2)cc(OC)c1OC (configuration not stated)	98	7	?	nt	105	103	nt	nt	nt	nt	nt	nt	nt
COc1ccc(C(=O)c2ccc(OC)c(Br)c2)cc1Br	254*[activator]	4	120	11	120	131	120*	0	99	101	98	100	89
O=C(OCCN1C(=O)c2ccccc2C1=O)c1cccs1	+	6	126	16	130	140	130*	nt	nt	nt	nt	nt	nt
Cc1ccc(-c2cc(C(F)(F)F)c(C#N)c(=O)[nH]2)cc1	104	5	100	12	101	104	nt	nt	nt	nt	nt	nt	nt
Cc1cc(C(=O)Oc2cccnc2)ccc1[N+](=O)[O-]	25*	1	104	8	91	76	91*	-1	103	107	104	102	100
